Growth data for 13 compounds are collected here from PubChem BioAssay (NCI).

Test systems include NCI-H23 lung; NCI-H226 lung; NCI-H322M lung; HOP-62 NSCLC; NCI-H460 lung; HOP-92 NSCLC; NCI-H522 lung; A549/ATCC NSCLC; 786-0 renal; COLO 205 colon.
Holding throughout (experiment): NCI-60 one-dose screen, 48 h (100 = growth as untreated, 0 = no growth, -100 = all killed)
Conditions in all cases: 10 µM unless noted

The panel holds about 83,000 compounds, 20% with a hit somewhere; the sample as a whole holds those more often.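 Values shown are percent growth following 48 h exposure of cells in 96-well plates to a single concentration of compound; below 10 was considered active.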 Values without a mark were called inactive. The source made the active and inactive calls.

Regarding `C/C(Cc1ccc(Cl)cc1)=C(\c1ccc(OCCCN(C)C)cc1)c1ccc(OC(=O)Cc2ccccc2)cc1`, the growth with NCI-H23 lung is 101%; in the assay on NCI-H226 lung it was 110%; with NCI-H322M lung, 105%; in the assay on HOP-62 NSCLC, 92.2%; in the assay on NCI-H460 lung, 110%; in the assay with HOP-92 NSCLC, 101%. In addition, the growth was 70.5% with NCI-H522 lung, 105% in the assay on A549/ATCC NSCLC, 104% in the assay on 786-0 renal and 112% in the assay with COLO 205 colon.

In the case of `O=C(Nc1ccccc1[N+](=O)[O-])c1ccc(Cl)c(Cl)c1`, the growth was 86.6% in the assay with NCI-H23 lung; 79.9% in the assay on NCI-H226 lung; 101% with NCI-H322M lung; 102% in the assay with HOP-62 NSCLC; 93.4% with NCI-H460 lung; 69.7% in the assay with HOP-92 NSCLC. Besides, the growth in the assay on NCI-H522 lung is 69.9%; in the assay with A549/ATCC NSCLC, 104%; in the assay on 786-0 renal, 105%; with COLO 205 colon, 110%.

Take `CN1CCN(Cc2ccc(NC(=O)c3cncc(C#Cc4cnc(N)c5ncccc45)c3)cc2C(F)(F)F)CC1`: the growth was 22.2% with NCI-H23 lung; 7.14% (active) in the assay with NCI-H226 lung; 25.1% in the assay on NCI-H322M lung; -5.02% (active) in the assay on HOP-62 NSCLC; -35.5% (active) with NCI-H460 lung; 7.16% (active) in the assay with HOP-92 NSCLC. Further, the growth in the assay with NCI-H522 lung is 9.75% (active); in the assay with A549/ATCC NSCLC, 10.6%; with 786-0 renal it was -82.3% (active); in the assay with COLO 205 colon, -55.2% (active).

On to `COC(=O)N1CC(Oc2ccccn2)C2CC1c1ccccc1O2` (stereo not given), for which the growth in the assay on NCI-H23 lung was 94%; in the assay with NCI-H226 lung, 104%; with NCI-H322M lung it was 119%; in the assay with HOP-62 NSCLC, 100%; in the assay with NCI-H460 lung it was 100%; with HOP-92 NSCLC it was 90.3%. The growth with NCI-H522 lung was 97.6%; with A549/ATCC NSCLC, 98.6%; with 786-0 renal, 104%; in the assay with COLO 205 colon, 102%.

For `C#COc1cccc(Nc2ncnc3cc(NC(=O)[C@@H](C)Cl)ccc23)c1`, the growth is 22.8% [6.25 µM] in the assay with NCI-H23 lung; 41.4% [6.25 µM] in the assay with NCI-H226 lung; 38.9% [6.25 µM] in the assay with NCI-H322M lung; 7.46% [6.25 µM] (active) in the assay with HOP-62 NSCLC; 6.36% [6.25 µM] (active) with NCI-H460 lung; 57.5% [6.25 µM] in the assay with HOP-92 NSCLC. Also, the growth is -34.7% [6.25 µM] (active) in the assay on NCI-H522 lung, 6.69% [6.25 µM] (active) with A549/ATCC NSCLC, 17% [6.25 µM] in the assay with 786-0 renal and 3.72% [6.25 µM] (active) with COLO 205 colon.

In the case of `COC(=O)c1c2c(c(C)[n+]([O-])c1C)C(=O)C(NCc1ccc(OC)cc1)=CC2=O`, the growth in the assay on NCI-H23 lung is 27.5%; in the assay with NCI-H226 lung, 81.7%; with NCI-H322M lung it was 6.55% (active); in the assay with HOP-62 NSCLC, 47.7%; with NCI-H460 lung, 10.2%; in the assay with HOP-92 NSCLC, 36.9%. Also, the growth is -5.69% (active) in the assay with NCI-H522 lung, 4.4% (active) with A549/ATCC NSCLC, 54.2% in the assay on 786-0 renal and -45.2% (active) in the assay with COLO 205 colon.

Take `CCN(CC)Cc1cc(Nc2ccnc3cc(Cl)ccc23)ccc1O`: the growth with NCI-H23 lung is 99.2%; in the assay with NCI-H226 lung, 105%; in the assay with NCI-H322M lung, 89.7%; in the assay on HOP-62 NSCLC, 89.4%; with NCI-H460 lung, 96.8%; in the assay with HOP-92 NSCLC, 88.5%. For the same compound, the growth in the assay with NCI-H522 lung was 91.2%; in the assay with A549/ATCC NSCLC it was 107%; in the assay with 786-0 renal, 96.8%; in the assay with COLO 205 colon it was 81.5%.

Take `CCN1C(=O)N(CC)C2C1NN=c1s/c(=C\c3cnc(C)n3C)c(=O)n12` (stereo not given): the growth was 38.1% with NCI-H23 lung; 53.3% in the assay on NCI-H226 lung; 29.6% in the assay on NCI-H322M lung; 34.4% in the assay with HOP-62 NSCLC; 4.44% (active) in the assay on NCI-H460 lung; 43% with HOP-92 NSCLC. Besides, the growth with NCI-H522 lung is -14.4% (active); in the assay with A549/ATCC NSCLC it was 15.8%; in the assay with 786-0 renal it was 28.4%; in the assay on COLO 205 colon, 14.5%.

As to `COc1ccc(C[n+]2c3ccccc3n3c4ccc(N)cc4ccc32)c(OC)c1OC`, the growth in the assay with NCI-H23 lung was 48.9%; with NCI-H226 lung, 61.4%; in the assay on NCI-H322M lung, 102%; in the assay with HOP-62 NSCLC, 52.9%; with NCI-H460 lung it was 73.6%; in the assay with HOP-92 NSCLC, -0.227% (active). For the same compound, the growth was 11% with NCI-H522 lung, 63% in the assay with A549/ATCC NSCLC, 75.9% with 786-0 renal and 15.5% in the assay on COLO 205 colon.

In the case of `COC(=O)c1cc(Br)ccc1O`, the growth is 110% in the assay on NCI-H23 lung; 101% with NCI-H226 lung; 105% in the assay on NCI-H322M lung; 103% with HOP-62 NSCLC; 109% in the assay with NCI-H460 lung; 86.6% in the assay on HOP-92 NSCLC. Further, the growth with NCI-H522 lung was 94.8%; in the assay with A549/ATCC NSCLC, 99.9%; in the assay with 786-0 renal it was 96.7%; in the assay with COLO 205 colon, 112%.

Regarding `CO[C@H]1CC(=O)n2c3ccccc3c3c4c(c5c6ccccc6n1c5c32)C(=O)NC4=O`, the growth was 63.3% with NCI-H23 lung; 52.1% with NCI-H226 lung; 63.5% in the assay with NCI-H322M lung; 54.4% with HOP-62 NSCLC; 29.1% with NCI-H460 lung; 86.1% with HOP-92 NSCLC. Moreover, the growth in the assay on NCI-H522 lung is 58.9%; in the assay on A549/ATCC NSCLC it was 57%; in the assay on 786-0 renal, 97.4%; in the assay on COLO 205 colon it was 42%.

As for `COc1cc(OC)c(/C=C/C(=O)c2c(O)cc(OC)c(C3CCN(C)CC3)c2OC)c(OC)c1`, the growth is -58.8% (active) in the assay with NCI-H23 lung; -47.7% (active) with NCI-H226 lung; -15.8% (active) with NCI-H322M lung; -96.2% (active) in the assay with HOP-62 NSCLC; -75% (active) in the assay on NCI-H460 lung; -12.2% (active) with HOP-92 NSCLC. Moreover, the growth in the assay with NCI-H522 lung is -80% (active); in the assay on A549/ATCC NSCLC, -60.7% (active); in the assay on 786-0 renal it was -97.7% (active); in the assay with COLO 205 colon it was -96.7% (active).

For the compound `O=c1nc(-c2ccccc2)c2cc(-c3ccc(C(F)(F)F)nc3)ccc2[nH]1`, the growth in the assay on NCI-H23 lung is 89.5%; in the assay on NCI-H226 lung it was 100%; with NCI-H322M lung it was 92.9%; in the assay on HOP-62 NSCLC, 106%; with NCI-H460 lung it was 106%; with HOP-92 NSCLC, 105%. Besides, the growth in the assay on NCI-H522 lung is 85.3%; with A549/ATCC NSCLC it was 111%; with 786-0 renal, 100%; in the assay with COLO 205 colon it was 105%.
